Source: PubChem BioAssay (NCATS)
Records with an inconclusive call do not appear. Activity calls are given as the source filed them. Calls follow the shape of the dose curve; as a rule, active = well fitted cell-killing curve with a large enough effect; inconclusive = small, poorly fitted or top-dose-only effect, or effect the other way; inactive = no such curve, though single readings can be large or run the other way.

Experiment: Quantitative High-Throughput drug screen in 47 multiple myeloma cell lines against the NCATS MIPE library collection: KMM1_JCRB cell viability assay (AID 1918960); also: nearly all actives have a fitted effect of over 30% in size
Settings: KMM1 myeloma viability, CellTiter-Glo ATP luminescence, 48 h; series mostly up to 45.8 µM; viability (% of DMSO): at the top concentration
Excerpt: PI: Beverly A. Mock Ph.D.
Laboratory of Cancer Biology and Genetics,
Center for Cancer Research, National Cancer Institute,
National Institute of Health, Bethesda, Maryland
Drug resistance and disease progression are common in multiple myeloma (MM) patients, underscoring the need for new therapeutic combinations. […] We hypothesized that effective combinations would reduce MYC expression and enhance p16 activity. […] These preclinical data identify potentially useful drug combinations for evaluation in drug-resistant MM and reveal potential mechanisms of combined drug sensitivity.
Described herein is the primary MIPE qHTS used to cherrypick compounds. Validated compounds were then further tested for potential synergistic activiy.
[1] Peat TJ, Gaikwad SM, Dubois W, Gyabaah-Kessie N, Zhang S, Gorjifard S, Phyo Z, Andres M, Hughitt VK, Simpson RM, Miller MA, Girvin AT, Taylor A, Williams D, D'Antonio N, Zhang Y, Rajagopalan A, Flietner E, Wilson K, Zhang X, Shinn P, Klumpp-Thomas C, McKnight C, Itkin Z, Chen L, Kazandijian D, Zhang J, Michalowski AM, Simmons JK, Keats J, Thomas CJ, Mock BA. Drug combinations identified by high-throughput screening promote cell cycle transition and upregulate Smad pathways in myeloma. Cancer Lett. 2023 Aug 1;568:216284. doi: 10.1016/j.canlet.2023.216284. Epub 2023 Jun 24. PMID: 37356470; PMCID: PMC10408729.
SEQUENCE No. (e.g., 1, 2, 3, etc.); […] (e.g., Cells, Incubation, Reagent, etc.); VALUE and DESCRIPTION.
1; Cells; 5 uL; white, solid bottom 1536-well Greiner assay plate.
2; Compounds; 23 nL; Kalypsis pin tool (Wako USA) equipped with a 1536-well pin head to transfer to the assay plates.
3; Incubation; 48 hours; 37C incubation.
4; Reagent;5uL; CellTiter Glo (Promega).
5; Detector; 425V; Luminescence; Viewlux PerkinElmer.
NOTES (numbers refer to Sequence numbers above)
1. The cell-based screening methods employed in this study were like those previously published. Briefly, the corresponding myeloma cell lines were screened in 1,536-well plates with 500 cells, 5-uL per well for inhibition of cell viability (assessed by measuring ATP levels with CellTiterGlo).
2. NCATS MIPE 4.0 library of approved and investigational drugs were added using the Kalypsis pin tool. Wells treated with DMSO only for 100% viability and media only cells for 0% viability were used as controls.
3. The assay plates were covered and incubated for 48 hours in a 37C, 5% CO2 incubator with controlled humidity.
4. After 48 hours, CellTilter-GloTM luminescent substrate mix (Promega) reagent was added to the assay plate and plates we incubated for 5 min at room temperature.
5. Signal was measured as median relative luminescence units on a ViewLux (PerkinElmer) multiplate reader.
[1] Heske CM, Davis MI, Baumgart JT, Wilson K, Gormally MV, Chen L, Zhang X, Ceribelli M, Duveau DY, Guha R, Ferrer M, Arnaldez FI, Ji J, Tran HL, Zhang Y, Mendoza A, Helman LJ, Thomas CJ. Matrix Screen Identifies Synergistic Combination of PARP Inhibitors and Nicotinamide Phosphoribosyltransferase (NAMPT) Inhibitors in Ewing Sarcoma. Clin Cancer Res. 2017 Dec 1;23(23):7301-7311. doi: 10.1158/1078-0432.CCR-17-1121. Epub 2017 Sep 12. PMID: 28899971; PMCID: PMC6636827.
Potency is read from the fitted curve at half-maximal effect.

SMILES	Potency	viability (% of DMSO)
C[C@@]12OC(=O)[C@]1([C@@H](O)[C@@H]1C=CCCC1)NC(=O)[C@H]2CCCl	7.4 nM (active)	
COC1=CC(C)=C[C@@H](C)[C@@H](O)[C@@H](C)CC(C)=CC=C[C@H](OC)[C@H]([C@@H](C)[C@@H](O)[C@H](C)[C@@]2(O)C[C@@H](O)[C@H](C)[C@@H](C(C)C)O2)OC1=O	9.3 nM (active)	
CCNC(=O)C[C@@H]1N=C(c2ccc(Cl)cc2)c2cc(OC)ccc2-n2c(C)nnc21	235 nM (active)	
c1ccc2c(CN3CCNCC3)cccc2c1		92.6% (inactive)
C[C@@H]1CC[C@H]2[C@@H](C)C(=O)O[C@@H]3O[C@@]4(C)CC[C@H]1[C@]32OO4		107% (inactive)
C[C@H]([C@H](O)CCC(C)(C)O)[C@H]1CC[C@@]2(O)C3=CC(=O)[C@@H]4C[C@@H](O)[C@@H](O)C[C@]4(C)[C@@H]3CC[C@]12C		107% (inactive)
C[C@]12CC[C@H]3[C@@H](CCC4=CC(=O)CC[C@@]43C)[C@H]1CC[C@H]2OC(=O)CCC1CCCC1		95.1% (inactive)
O=C(NCC1CCOCC1)c1cnc(Nc2ccc(Cl)cc2Cl)nc1C(F)(F)F		89.3% (inactive)
CC(O)=C(C#N)C(=O)Nc1cc(Br)ccc1Br		122% (inactive)
NC1CC1c1ccccc1 (stereo not given)		101% (inactive)
CC(=Cc1csc(C)n1)[C@@H]1C[C@H]2O[C@@H]2CCC[C@H](C)[C@@H](O)[C@@H](C)C(=O)C(C)(C)[C@@H](O)CC(=O)O1	1 nM (active)	
CCC(=O)OC1CCC2C3CCC4=CC(=O)CC[C@@]4(C)C3CC[C@]12C (stereo not given in full)		100% (inactive)
CC[C@@]1(O)C(=O)OCc2c1cc1n(c2=O)Cc2cc3ccccc3nc2-1	105 nM (active)	
C#CC1(O)CCC2C3CCC4=CC(=O)CCC4(C)C3CCC21C (stereo not given)		87.5% (inactive)
O=S(=O)(F)Cc1ccccc1		99% (inactive)
CCN1C[C@]2(OC(=O)c3ccccc3NC(C)=O)CC[C@H](OC)[C@@]34[C@H]5CC6[C@@H](OC)C[C@](O)(C(C[C@@H]23)[C@@H]14)[C@@]5(O)[C@@H]6OC		86.5% (inactive)
CN(C)[C@@H]1C(=O)C(C(N)=O)=C(O)[C@@]2(O)C(=O)C3=C(O)c4c(O)cccc4[C@@](C)(O)[C@H]3[C@H](O)[C@@H]12		94.9% (inactive)
COc1ccc2c(c1)[C@]13CCCCC1C(C2)N(C)CC3 (stereo not given in full)		74.6% (inactive)
CC(N[C@H]1C[C@H]1c1ccccc1)c1ccc2c(c1)OCCO2 (stereo not given in full)		112% (inactive)
c1ccc(CCCN2CCN(CCOC(c3ccccc3)c3ccccc3)CC2)cc1		76.6% (inactive)

SMILES	Potency	viability (% of DMSO)
COc1ccc(N(C(=O)Oc2c(C)cccc2C)c2ccnc(Nc3ccc(N4CCN(C)CC4)cc3)n2)c(OC)c1	2960 nM (active)	
Cc1c(C(=O)c2cccc3ccccc23)c2cccc3c2n1[C@H](CN1CCOCC1)CO3	5260 nM (active)	
COc1ccc(CC2NCCc3cc(OC)c(OC)cc32)cc1OC (stereo not given)		80.8% (inactive)
O=C1C=CC[C@@H]2[C@H]3CCCN4CCC[C@@H](CN12)[C@@H]34		111% (inactive)
CC[C@@H](C(N)=O)N1CCCC1=O		120% (inactive)
COCC1(CO)C(=O)C2CCN1CC2 (stereo not given)	20900 nM (active)	
CCCC[N+]1(C)[C@H]2CC(OC(=O)[C@H](CO)c3ccccc3)C[C@H]1[C@H]1O[C@H]12 (stereo not given in full)		98.9% (inactive)
CCc1c(C(=O)C(N)=O)c2c(OCC(=O)O)cccc2n1Cc1ccccc1		107% (inactive)
COc1ccc2c(c[n+](C)c3c4cc5c(cc4ccc23)OCO5)c1OC	5900 nM (active)	
C[C@]12CCC(=O)C(O)=C1CC[C@@H]1[C@H]3CCC(=O)[C@@]3(C)CC[C@@H]12		100% (inactive)
Cc1[nH]nc2ccc(-c3cncc(OC[C@@H](N)Cc4c[nH]c5ccccc45)c3)cc12		120% (inactive)
CSCC[C@@H](NC(=O)[C@@H](Cc1ccccc1)NC(=O)CNC(=O)CNC(=O)[C@@H](N)Cc1ccc(O)cc1)C(=O)O		129% (inactive)
CC(C)[C@H]1C(=O)N[C@H](CO)Cc2c[nH]c3cccc(c23)N1C		82.5% (inactive)
O=C(N[C@H]1CN2CCC1CC2)c1ccc(Cl)cc1		68.5% (inactive)
COc1cc([C@@H]2c3cc4c(cc3[C@@H](O)C3COC(=O)C32)OCO4)cc(OC)c1O (stereo not given in full)	18.7 nM (active)	
O=[N+]([O-])c1ncc[nH]1		80.1% (inactive)
COc1ccc2c(c1)CN(C)CC2c1ccc(Cl)c(Cl)c1 (stereo not given)	14800 nM (active)	
O=c1[nH]c2ccc(Cl)cc2c(N[C@@H]2CN3CCC2CC3)c1-c1nc2ccccc2[nH]1	46.9 nM (active)	
Cc1c(C(=O)Nc2cccc(C(F)(F)F)c2)cc(-c2ccccc2)n1CCCN1CCOCC1	14800 nM (active)	
CCN1CCN(C(=O)Cc2ccc(Nc3ncc(F)c(Nc4ccc(C(=O)Nc5ccccc5Cl)cc4)n3)cc2)CC1	2640 nM (active)	
